Data: PubChem BioAssay AID1159580 (chemical genetic matrix, 2015)
Among all 5,500 compounds or so, about 2,000 (36%) were called active. Another 18% or so got no clear call; they are omitted. No stated cut-off is given here; in the data, active means normalized growth mostly below about 0.91 (no sharp cut-off); inconclusive means no clear call, values can overlap the other calls; inactive means mostly above about 0.92. This is one part of the list.

Assay: chemical genetic growth profiling, strain panel (AID 1159580);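 further: tested at 20 µM; growth read once vehicle control cultures reached saturation at 30 °C; 1 = growth at the plate median or of vehicle wells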
Conditions: S. cerevisiae deletion strains, growth OD
[1] = locus YDL101C, strain DUN1, stronger effect = lower value
[2] = locus YHR030C, strain SLT2, stronger effect = lower value
[3] = locus YMR263W, strain SAP30, stronger effect = lower value
[4] = locus YPL055C, strain LGE1, stronger effect = lower value

Measured: normalized growth

FC(F)(F)c1cccc(-n2c(CSCc3cccc4ccccc34)n[nH]c2=S)c1
inactive: locus YAR019C, strain CDC15, stronger effect = lower value 0.986 | locus YBL105C, strain PKC1, stronger effect = lower value 1 | locus YBR135W, strain CKS1, stronger effect = lower value 0.996 | locus YBR136W, strain MEC1, stronger effect = lower value 1 | locus YBR160W, strain CDC28, stronger effect = lower value 0.986 | locus YDL017W, strain CDC7, stronger effect = lower value 0.993 | locus YDL028C, strain MPS1, stronger effect = lower value 0.985 | [1] 0.989 | locus YDL108W, strain KIN28, stronger effect = lower value 0.998 | locus YDL132W, strain cdc53, stronger effect = lower value 0.988 | locus YDL214C, strain PRR2, stronger effect = lower value 0.993 | locus YDR052C, strain DBF4, stronger effect = lower value 1 | locus YDR054C, strain cdc34, stronger effect = lower value 0.992 | locus YDR226W, strain ADK1, stronger effect = lower value 0.986 | locus YDR477W, strain SNF1, stronger effect = lower value 0.976 | locus YER123W, strain YCK3, stronger effect = lower value 0.958 | locus YER133W, strain GLC7, stronger effect = lower value 0.969 | locus YFL009W, strain cdc4, stronger effect = lower value 0.978 | locus YFL029C, strain CAK1, stronger effect = lower value 0.993 | locus YFR003C, strain YPI1, stronger effect = lower value 1 | locus YFR019W, strain FAB1, stronger effect = lower value 1.01 | locus YFR028C, strain CDC14, stronger effect = lower value 0.994 | locus YGR040W, strain KSS1, stronger effect = lower value 0.991 | locus YGR052W, strain FMP48, stronger effect = lower value 1.08 | locus YGR092W, strain DBF2, stronger effect = lower value 0.952 | [2] 1.12 | locus YHR079C, strain IRE1, stronger effect = lower value 1.1 | locus YHR082C, strain KSP1, stronger effect = lower value 1.09 | locus YHR205W, strain SCH9, stronger effect = lower value 1.01 | locus YIL147C, strain SLN1, stronger effect = lower value 0.999 | locus YJL095W, strain BCK1, stronger effect = lower value 1.06 | locus YJL128C, strain PBS2, stronger effect = lower value 0.979 | locus YJL157C, strain FAR1, stronger effect = lower value 0.966 | locus YJR016C, strain ILV3, stronger effect = lower value 0.993 | locus YJR066W, strain TOR1 (second series), stronger effect = lower value 0.936 | locus YJR066W, strain TOR1, stronger effect = lower value 1.09 | locus YKL048C, strain ELM1, stronger effect = lower value 1 | locus YKL067W, strain YNK1, stronger effect = lower value 0.989 | locus YKL101W, strain HSL1, stronger effect = lower value 0.986 | locus YKL193C, strain SDS22, stronger effect = lower value 0.99 | locus YKL203C, strain TOR2, stronger effect = lower value 1.06 | locus YLR113W, strain HOG1, stronger effect = lower value 1.07 | locus YLR133W, strain CKI1, stronger effect = lower value 1 | locus YLR403W, strain SFP1, stronger effect = lower value 0.973 | locus YML070W, strain DAK1, stronger effect = lower value 0.993 | locus YMR001C, strain CDC5, stronger effect = lower value 0.992 | locus YMR205C, strain PFK2 (second series), stronger effect = lower value 1 | locus YMR277W, strain FCP1, stronger effect = lower value 0.976 | locus YNL006W, strain LST8, stronger effect = lower value 0.984 | locus YNL020C, strain ARK1, stronger effect = lower value 1 | locus YNL161W, strain CBK1, stronger effect = lower value 0.998 | locus YNL183C, strain NPR1, stronger effect = lower value 1.13 | locus YNL207W, strain RIO2, stronger effect = lower value 0.989 | locus YNL222W, strain SSU72, stronger effect = lower value 0.997 | locus YNL307C, strain MCK1 (second series), stronger effect = lower value 1 | locus YOL078W, strain AVO1, stronger effect = lower value 0.99 | locus YOL136C, strain PFK27, stronger effect = lower value 0.991 | locus YOR061W, strain CKA2, stronger effect = lower value 0.977 | locus YOR119C, strain RIO1, stronger effect = lower value 1.02 | locus YOR231W, strain MKK1, stronger effect = lower value 1.09 | locus YOR329C, strain SCD5, stronger effect = lower value 0.993 | locus YPL031C, strain PHO85, stronger effect = lower value 0.977 | locus YPL153C, strain RAD53, stronger effect = lower value 0.962 | locus YPL204W, strain HRR25, stronger effect = lower value 0.967 | locus YPL209C, strain IPL1, stronger effect = lower value 0.99 | locus YPL256C, strain CLN2, stronger effect = lower value 1.1 | locus YPR025C, strain CCL1, stronger effect = lower value 0.992 | locus YPR106W, strain ISR1, stronger effect = lower value 0.981 | locus YPR111W, strain DBF20, stronger effect = lower value 0.993 | strain NNK1, stronger effect = lower value 1.01 | strain TSCII, stronger effect = lower value 0.995

Cc1c(CC(C)(C)C(=O)O)n(Cc2ccc(Cl)cc2)c2ccc(F)cc12
inactive: locus YAL040C, strain CLN3, stronger effect = lower value 0.974 | locus YCL061C, strain MRC1 (second series), stronger effect = lower value 0.985 | locus YDR363W, strain ESC2, stronger effect = lower value 0.986 | locus YER002W, strain NOP16, stronger effect = lower value 0.978 | [3] 0.971 | locus YNL175C, strain NOP13, stronger effect = lower value 0.985 | locus YNL197C, strain WHI3, stronger effect = lower value 0.974 | locus YNL224C, strain SQS1, stronger effect = lower value 0.978 | locus YOR083W, strain WHI5 (second series), stronger effect = lower value 0.986 | [4] 0.923

N#CCC(=O)Nc1ccccn1
inactive: locus YAL013W, strain DEP1, stronger effect = lower value 1.02 | locus YBR229C, strain ROT2, stronger effect = lower value 0.964 | [1] 1.04 | locus YDR150W, strain NUM1, stronger effect = lower value 1.01 | locus YEL061C, strain CIN8, stronger effect = lower value 1.01 | locus YGR078C, strain PAC10, stronger effect = lower value 1.02 | [2] 1.24 | locus YHR087W, strain rtc3, stronger effect = lower value 0.986 | locus YJR043C, strain POL32, stronger effect = lower value 1.01 | locus YJR075W, strain HOC1, stronger effect = lower value 1 | locus YKL190W, strain CNB1, stronger effect = lower value 1 | locus YLR039C, strain RIC1, stronger effect = lower value 1.01 | locus YLR058C, strain SHM2 (second series), stronger effect = lower value 0.995 | locus YLR085C, strain ARP6, stronger effect = lower value 1.06 | locus YLR262C, strain YPT6, stronger effect = lower value 0.989 | locus YML094W, strain GIM5, stronger effect = lower value 1.02 | locus YMR219W, strain ESC1, stronger effect = lower value 0.992 | [3] 1.01 | locus YNL153C, strain GIM3, stronger effect = lower value 1.04 | locus YNL298W, strain CLA4 (second series), stronger effect = lower value 1.06 | locus YNL322C, strain KRE1, stronger effect = lower value 1.01 | locus YNR030W, strain Alg12, stronger effect = lower value 1.07 | locus YOL006C, strain TOP1, stronger effect = lower value 1.07 | [4] 1.04 | locus YPL241C, strain CIN2, stronger effect = lower value 1.04 | locus YPR135W, strain CTF4, stronger effect = lower value 1.2
